KB-3-1 cytotox: kills parental KB-3-1 adenocarcinoma cells; KB-3-1 viability, CellTiter-Glo ATP luminescence, 72 h; Potency, µM (doses to about 46.1 µM), actives largely listed as cytotoxic; 400,000 compounds, 1.4% hits; AID 1347075; note: % is set by controls: 0 for no effect and ±100 for the full control effect; nearly all actives have a fitted effect of over 60% in size
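Viability of parental KB-3-1 cells, measured by CellTiter-Glo luminescence, followed a 72 h incubation at 37 °C with pinned compounds in phenol-red-free DMEM containing 10% FBS.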
KB-V1 cytotox: KB-V1 MDR subline cytotoxicity. KB-V1 MDR cells viability, CellTiter-Glo, 72 h. Potency, µM (series often up to 46.1 µM), actives largely listed as cytotoxic. 400,000 compounds, 3.4% hits. AID 1347076; note: % is set by controls: 0 for no effect and ±100 for the full control effect; nearly all actives have a fitted effect of over 60% in size
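Cytotoxicity toward P-gp-expressing KB-V1 cells was determined as loss of CellTiter-Glo luminescence after 72 h at 37 degrees C. Compounds were tested in quantitative HTS format across a concentration range, with curves fitted to normalized data.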
TSG101-PTAP inh: blocks PTAP/TSG101 interaction to inhibit HIV-1 budding; Fluorescence polarization, FITC-PTAP peptide / Tsg101 binding; Potency, µM (doses to about 115 µM), inactives show at the highest dose activity change, negative = inhibition, usual class: inhibitors; 340,000 tested, under 10 active; Q99816; active = well fitted inhibition curve with a large enough effect in the main read-out, with a control signal flat, not every such curve was filed as active; inconclusive = small, poorly fitted or top-dose-only effect, or effect the other way, or a change in a side signal; inactive = no such curve, though single readings can be large or run the other way; note: % of control where 0% means no effect
Target sequence (Q99816 whole entry, looked up): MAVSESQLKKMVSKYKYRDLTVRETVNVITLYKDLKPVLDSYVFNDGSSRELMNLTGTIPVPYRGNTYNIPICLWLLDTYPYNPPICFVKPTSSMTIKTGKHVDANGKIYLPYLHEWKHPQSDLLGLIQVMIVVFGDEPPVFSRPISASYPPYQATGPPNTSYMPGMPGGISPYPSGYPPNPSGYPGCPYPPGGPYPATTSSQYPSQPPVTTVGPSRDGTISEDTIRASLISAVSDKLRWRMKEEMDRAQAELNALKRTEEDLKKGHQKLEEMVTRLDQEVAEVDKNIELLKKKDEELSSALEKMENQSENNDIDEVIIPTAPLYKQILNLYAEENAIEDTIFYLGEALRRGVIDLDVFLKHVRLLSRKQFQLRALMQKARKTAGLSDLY
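Fluorescence polarization binding of Tsg101 binding domain (10 uM final) to FITC-labeled PTAP peptide (50 nM final) in HEPES pH 7.5 buffer with NaCl, Tween 20, EDTA, TCEP. Compounds added before peptide; binding 20 min at RT.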
SW480 rerep: induces DNA re-replication in SW480 colon adenocarcinoma cells. 340,000 compounds, 1.8% hits. Potency, µM (top dose mostly 46.1 µM), for inactives: at the highest dose re-replication activation, actives largely listed as activators. AID 624297. SW480 DNA re-replication, Hoechst DNA content imaging, 48 h; note: % of control where 0% means no effect; nearly all actives have a fitted effect of over 55% in size
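Image-based read-out: total Hoechst fluorescence of nuclei (405 nm excitation, 500-530 nm emission), with hits raising the fraction of high-intensity nuclei. SW480 colon cells incubated 48 hr with compounds at 37 C.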
PINK1 expr mod: modulators of PINK1 expression; PINK1 immunofluorescence, high-content cytometry, 24 h; Potency, µM (series often up to 76.6 µM), for inactives: at the top dose activation (PINK1 increase), usual class: activators; 410,000 compounds, 0.2% hits; active = well fitted activation curve with a large enough effect; inconclusive = small, poorly fitted or top-dose-only effect; cell line not stated here; note: % of control where 0% means no effect; nearly all actives have a fitted effect of over 65% in size
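Compound titrations (5 concentrations, 24 h) on a stable cell line; DMSO and CCCP controls. Endpoint: fixed-cell PINK1 immunofluorescence with mitochondrial, cell and nuclear markers, scanned by microplate cytometer.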
MCF10A rereplic: DNA re-replication induction in MCF 10a cells; Potency, µM (series often up to 46.1 µM), for inactives: at the highest dose activity, positive = re-replication, hits mostly activators; 350,000 compounds, 2.9% hits; MCF 10A DNA re-replication, Hoechst nuclear intensity, 48 h; note: % of control where 0% means no effect; nearly all actives have a fitted effect of over 50% in size
Numbers without * were called inactive; i = inactive; u = inconclusive; x = no result given; ! = not active in a repeat; [ ] = another dose, or the depositor's remark. Most compounds without a hit are left out; they make up all but 6.8% or so of the library. Unless noted, calls come from the whole dose curve; as a rule, active = well fitted curve in the direction sought with a large enough effect; inconclusive = small, poorly fitted or top-dose-only effect, or another doubt; inactive = no such curve, though single readings can be large; an effect the other way counts as inactive or inconclusive. Potency is the fitted concentration of half-maximal effect.

SMILES | KB-3-1 cytotox | KB-V1 cytotox | TSG101-PTAP inh | SW480 rerep | PINK1 expr mod | MCF10A rereplic
CCCN(c1ccc(OCC)cc1)S(=O)(=O)c1ccc2c(c1)NC(=O)CO2 | u | 1.6µM* | 1% | u | 0% | 3%
O=C(Nc1cccc2ccccc12)/C(=C/c1ccc([N+](=O)[O-])cc1)NC(=O)c1ccccc1 | i | 4.6µM* | -3% | 6% | -4% | 3%
C/C(=N\NC(=O)c1ccc(F)cc1)c1ccc(N2CCOCC2)cc1 | i | i | -4% | 6% | 0% | -1%
CN(Cc1ccccc1)S(=O)(=O)c1ccc(NC(=O)C2CCCCC2C(=O)O)cc1 (stereo unspecified) | i | 21µM* | -2% | -9% | 2% | 14%
CCCCCC(=O)N/N=C(\C)c1ccccn1 | u | 5.2µM* | -2% | 11% | 1% | 17%
COc1cccc(-n2cc(C(=O)NCc3ccc(C)cc3)c3ccccc3c2=O)c1 | x | x | x | x | 3% | x
CCOC(=O)c1ccc(NC(=O)N2CCN(Cc3cccc(F)c3)CC2)cc1 | i | 18µM* | -9% | 2% | -2%[38.3 µM] | u
Cc1ccc(NCCCn2cnc(C(=O)Nc3ccc(C)c(C)c3)n2)cc1C | i | u | -6% | -7% | 1% | -1%
CC(O)(COc1ccccc1)c1ccc2c(c1)CN(Cc1cccc3cccnc13)CCO2 (stereo unspecified) | x | x | x | x | 0% | x
O=C(CCOc1ccccc1)N(Cc1cccnc1)c1nc2c(F)cccc2s1 | x | x | x | x | 11% | x
O=C1C=C(NCc2ccc(Cl)cc2Cl)C2(CCCCC2)O1 | i | i | -1% | u | -2%[38.3 µM] | 9.2µM*
Cn1c(-c2ccc3ccccc3n2)[n+](C)c2ccccc21 | 9.2µM* | u | 0% | -20% | 1% | 9%
O=C(O)CNC(=O)c1ccc2c(c1)OCCO2 | i | i | -7% | -8% | 13µM* | -3%
Cc1nc2nc(SCc3ccc(F)cc3Cl)nn2c(C)c1Cc1ccccc1 | x | x | x | x | 3% | x
COc1cc(OC)c(OC)cc1/C=C/C(=O)c1ccc(NS(=O)(=O)c2ccc(C)cc2)cc1 | i | 15µM* | 16% | u | -2% | 5.8µM*
CN(C)/[N+]([O-])=N/Oc1ccc([N+](=O)[O-])cc1[N+](=O)[O-] | x | x | x | x | 0% | x
Cc1cc(C(=O)NCCN2CCN(c3cccc(Cl)c3)CC2)n(-c2ccccc2)n1 | 15µM* | i | 0% | 8.2µM* | 4% | 26µM*
O=C(Cc1ccc(-c2ccccc2)cc1)NCc1ccccc1 | 0.082µM* | 0.29µM* | 0% | 1.3µM* | 20% | 0.12µM*
COc1cccc(CCNC(=O)c2cnc3sc(N4CCCCCC4)nn3c2=O)c1 | i | i | x | x | 3% | x
Cc1ccc(S(=O)(=O)N2CCN(c3nc(-c4cccs4)nc4ncccc34)CC2)cc1 | u | i | x | x | 0% | x
CCCn1c(/N=C/c2c[nH]c3ccccc23)nc2ccccc21 | i | i | -9% | 12% | x | 9%
Cc1cc(C)n(-c2nc3ccccc3c(=O)n2OCC(=O)OCc2ccccc2)n1 | 23µM* | i | -1% | u | 10% | 8%
COC(=O)[C@@]12C[C@@H](CC(=O)NCC34CC5CC(CC(C5)C3)C4)C(=O)N(Cc3ccco3)C1=CCC(C)(C)C2 | u | 15µM* | x | x | x | x
CCCCCCCCN1C(=O)[C@H](CC(=O)NCCC(C)C)C[C@@]2(C(=O)OC)CC(C)(C)CC=C12 | i | u | x | x | x | x
O=C1CCCCC(=O)N(c2ccccc2)c2ccccc21 | i | 18µM* | -2% | -1% | 5%[38.3 µM] | 1%
SMILES | KB-3-1 cytotox | KB-V1 cytotox | TSG101-PTAP inh | SW480 rerep | PINK1 expr mod | MCF10A rereplic
CCC(=O)N1Cc2cc(C(=O)NCC(F)(F)F)nc(-c3cccc(-c4cncnc4)c3)c2[C@@H]1CCO | u | i | x | x | 8% | x
COc1ccc(NC(=O)CCCC2CCCCC2)cc1S(=O)(=O)N1CCCCC1 | u | 9.2µM* | 0% | u | 1% | u
Cc1[nH]c2ccccc2c1C(=O)CCl | i | u | -1% | 13µM* | -1% | 10µM*
Cc1nnc(C)c2c(C)n(-c3ccccc3N)c(C)c12 | i | i | -7% | 21µM* | -1% | 1%
Cc1cccc(C)c1OC(=O)CSc1nnc(-c2ccccc2O)o1 | i | i | -3% | 0% | u | 18µM*
CCc1nn(CC(=O)N2CCN(c3cccc(C)c3)C(C)C2)c(=O)c2cc3sccc3n12 (stereo unspecified) | x | x | x | x | 1% | x
CCCCN(CC)c1nc(N)c2c(N)nc(OCC)cc2c1C#N | i | i | -11% | u | 5% | 23µM*
Cc1ccc(C)c(N2CCN(S(=O)(=O)c3cc(-c4cc(C)no4)ccc3C)CC2)c1 | i | i | x | x | -1% | x
COc1ccc(-c2nc3cnc(OCc4ccccc4)nc3n(CCC#N)c2=O)cc1 | x | x | x | x | 9% | x
CCCCCCn1c(COc2ccccc2F)nnc1SCC(=O)N1c2ccccc2NC(=O)C1(C)C | u | u | 4% | u | -7%[38.3 µM] | 21µM*
CN1C=CC2=C(C#N)C(N)C(C#N)(C#N)C(c3ccccc3)C2C1 (stereo unspecified) | i | 15µM* | -22% | 7% | 11µM* | 12%
N#CC1=C(SCC(=O)Nc2ccccc2)NC(=O)CC1c1ccco1 (stereo unspecified) | u | 15µM* | -2% | -1% | u | -3%
Cc1cc(N/N=C/c2ccccc2Cl)nc(NCc2ccccc2)n1 | u | u | 1% | u | u | 16µM*
Cc1cc(C)c(S(=O)(=O)N2CCC(N3CCN(Cc4ccc(F)cc4)C(=O)C3=O)CC2)c(C)c1 | i | i | x | x | 1% | x
COC(=O)c1c(NC(=O)CN2CCCc3ccccc32)sc(C)c1C | i | u | 2% | u | 11% | 15µM*
COc1ccc(-c2nnc(SCC(=O)Nc3cccc(Cl)c3)o2)cc1 | u | 16µM* | -3% | 2% | u | u
Cc1ccc2nc3c(cc(C(=O)NCc4ccccc4)c(=N)n3CCCn3ccnc3)c(=O)n2c1 | i | i | -7% | 5.2µM* | u | 8.2µM*
O=C(Nc1ccc(Cl)c(Cl)c1)C1=Cc2ccccc2OC1 | i | i | -1% | 3% | 18% | 21µM*
COc1ccc(OC)c(Nc2cc(C(=O)NCCCN3CCOCC3)c3ccccc3n2)c1 | i | 18µM* | -5% | 8% | 1% | 13%
C[C@@H](CSc1ccc(Br)cc1)CN1CC[C@H](NC(=O)OCc2ccccc2)CCC1=O | u | 15µM*! | x | 5% | 0% | u
Cc1ccc(SCC(=O)Nc2ccccc2N2CCOCC2)cc1 | i | i | -2% | -10% | 1% | -11%
